Compound activity as filed in PubChem.
An excerpt weighted towards active compounds, which were near 12% of everything screened.
Sfp PPTase inh: qHTS Assay for Inhibitors of Bacillus subtilis Sfp phosphopantetheinyl transferase (PPTase); 4'-phosphopantetheinyl transferase ffp (Bacillus subtilis), Q9F4F7; Biochemical Sfp PPTase activity, qHTS; Potency, µM, most hits filed as inhibitors; hit rate 3.5% among 310,000;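 also: the enzyme is Sfp with the accession as filed and its product quenches rhodamine fluorescence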
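After 15 min at room temperature with compound, 15 nM Sfp received 5 uM rhodamine-CoA plus 12.5 uM BHQ-2-ybbR (50 mM Hepes pH 7.6, 10 mM MgCl2). Rate came from the fluorescence difference over 30 min, ex 525/em 598 nm.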
JMJD2A Tudor inh: qHTS Assay for Inhibitors of JMJD2A-Tudor Domain | Lysine-specific demethylase 4A (Homo sapiens), O75164 | AlphaScreen JMJD2A-Tudor / H3K4me3 peptide binding | Potency, µM (titrated, usually from 114 µM), usual class: inhibitors | hit rate 4.4% among 390,000; also: nearly all actives have a fitted effect of over 50% in size
BAZ2B block: qHTS Assay for Inhibitors of BAZ2B; Bromodomain adjacent to zinc finger domain protein 2B (Homo sapiens), Q9UIF8; AlphaScreen BAZ2B-H3K14Ac peptide displacement; Potency, µM (doses to about 114 µM), hits mostly inhibitors; hit rate 4.4% among 360,000; also: nearly all actives have a fitted effect of over 60% in size
Target sequence (Q9UIF8 whole entry, looked up, the tested form may be a part): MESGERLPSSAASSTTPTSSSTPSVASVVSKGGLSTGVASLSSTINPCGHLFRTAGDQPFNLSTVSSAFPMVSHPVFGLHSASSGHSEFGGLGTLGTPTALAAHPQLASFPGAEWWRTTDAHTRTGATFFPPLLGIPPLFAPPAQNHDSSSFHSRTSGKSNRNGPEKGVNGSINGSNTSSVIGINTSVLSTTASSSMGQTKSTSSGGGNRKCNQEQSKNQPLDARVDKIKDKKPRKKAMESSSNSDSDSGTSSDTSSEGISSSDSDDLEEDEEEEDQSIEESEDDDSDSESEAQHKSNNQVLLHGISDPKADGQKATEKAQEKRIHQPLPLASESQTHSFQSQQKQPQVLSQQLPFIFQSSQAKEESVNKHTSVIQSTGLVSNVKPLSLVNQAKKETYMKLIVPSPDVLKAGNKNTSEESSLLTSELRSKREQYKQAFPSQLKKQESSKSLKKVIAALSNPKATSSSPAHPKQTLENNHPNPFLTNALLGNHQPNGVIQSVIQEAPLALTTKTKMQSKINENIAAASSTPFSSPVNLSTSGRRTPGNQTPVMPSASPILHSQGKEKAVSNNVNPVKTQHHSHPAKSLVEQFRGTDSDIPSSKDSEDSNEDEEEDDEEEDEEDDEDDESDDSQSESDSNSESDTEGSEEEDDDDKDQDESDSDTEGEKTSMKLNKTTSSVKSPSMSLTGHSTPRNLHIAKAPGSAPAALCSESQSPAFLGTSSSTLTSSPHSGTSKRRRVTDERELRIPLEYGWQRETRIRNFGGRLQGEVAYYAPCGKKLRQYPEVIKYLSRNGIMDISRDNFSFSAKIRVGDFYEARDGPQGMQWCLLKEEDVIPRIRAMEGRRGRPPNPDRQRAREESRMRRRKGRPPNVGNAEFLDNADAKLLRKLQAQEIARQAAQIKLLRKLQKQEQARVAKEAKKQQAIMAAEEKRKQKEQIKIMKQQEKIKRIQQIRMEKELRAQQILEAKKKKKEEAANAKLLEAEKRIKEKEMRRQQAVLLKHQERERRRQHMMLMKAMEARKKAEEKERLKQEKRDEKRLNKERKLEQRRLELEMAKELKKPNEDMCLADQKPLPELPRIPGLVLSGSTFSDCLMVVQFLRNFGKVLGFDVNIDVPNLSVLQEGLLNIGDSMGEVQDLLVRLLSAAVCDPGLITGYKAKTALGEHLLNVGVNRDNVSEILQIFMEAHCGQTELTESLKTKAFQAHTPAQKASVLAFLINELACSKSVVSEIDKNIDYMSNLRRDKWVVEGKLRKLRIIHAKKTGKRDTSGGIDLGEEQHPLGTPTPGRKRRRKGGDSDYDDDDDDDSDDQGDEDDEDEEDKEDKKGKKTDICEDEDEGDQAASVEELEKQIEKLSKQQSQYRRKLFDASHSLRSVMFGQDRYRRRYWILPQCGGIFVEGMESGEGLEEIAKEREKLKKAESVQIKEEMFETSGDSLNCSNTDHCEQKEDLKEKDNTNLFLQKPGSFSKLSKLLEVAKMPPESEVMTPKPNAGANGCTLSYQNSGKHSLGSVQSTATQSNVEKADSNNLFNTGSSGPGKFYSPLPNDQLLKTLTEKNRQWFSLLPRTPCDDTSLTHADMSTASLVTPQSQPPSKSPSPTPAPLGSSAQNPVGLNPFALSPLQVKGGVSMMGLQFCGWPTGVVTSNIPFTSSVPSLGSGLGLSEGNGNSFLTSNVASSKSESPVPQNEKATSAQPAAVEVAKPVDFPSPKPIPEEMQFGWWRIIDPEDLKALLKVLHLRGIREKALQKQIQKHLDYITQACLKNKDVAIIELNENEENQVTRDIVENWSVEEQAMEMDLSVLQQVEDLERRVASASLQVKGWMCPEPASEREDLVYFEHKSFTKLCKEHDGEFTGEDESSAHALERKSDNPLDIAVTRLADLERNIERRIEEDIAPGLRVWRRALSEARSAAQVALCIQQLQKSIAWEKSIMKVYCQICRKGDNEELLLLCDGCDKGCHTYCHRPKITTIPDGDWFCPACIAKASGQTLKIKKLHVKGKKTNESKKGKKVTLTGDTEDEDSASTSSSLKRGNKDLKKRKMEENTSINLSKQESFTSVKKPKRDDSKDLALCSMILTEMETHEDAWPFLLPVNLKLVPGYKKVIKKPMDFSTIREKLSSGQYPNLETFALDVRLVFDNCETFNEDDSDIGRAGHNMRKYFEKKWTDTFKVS
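Inhibition is scored as reduced AlphaScreen emission. The BAZ2B/b-H3(5-23)K14Ac complex (50 nM each) in PBS pH 7.4, 0.01% Tween-20 meets compound (up to 110 uM) for 30 min at RT before bead addition.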
G9a block: qHTS Assay for Inhibitors of Histone Lysine Methyltransferase G9a; Histone-lysine N-methyltransferase EHMT2 (Homo sapiens), Q96KQ7; G9a H3K9 monomethylation, AlphaScreen, 2 h; Potency, µM (series often up to 102 µM), most hits filed as inhibitors; hit rate 8.8% among 350,000; AID 504332, 2011; also: nearly all actives have a fitted effect of over 75% in size
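G9a (20 nM) preincubated 15 min RT with compounds, then 500 nM biotinylated H3K9 peptide and 20 uM SAM added; 2 h RT reaction. Monomethyl-H3K9 product detected by AlphaScreen with anti-H3K9me1 antibody, streptavidin donor and anti-rabbit IgG acceptor beads.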
L3MBTL1 inh: qHTS Assay for the Inhibitors of L3MBTL1; Lethal(3)malignant brain tumor-like protein 1 (Homo sapiens), Q9Y468; AID 485360, 2010; Potency, µM (doses to about 57.1 µM), actives largely listed as inhibitors; hit rate 0.66% among 230,000; AlphaScreen L3MBTL1–H3K9me1 peptide binding; also: nearly all actives have a fitted effect of over 60% in size
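AlphaScreen assay: L3MBTL1 (50 nM final) was preincubated 30 min at room temperature with biotinylated H3(1-15)K9me1 peptide (75 nM final), then 30 min with library compounds; streptavidin donor and nickel chelate acceptor beads (10 ug/mL final) added, 30 min dark.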
HP1b binding inh: HTS for Inhibitors of HP1-beta Chromodomain Interactions with Methylated Histone Tails; Chromobox protein homolog 1 (Homo sapiens), P83916; AlphaScreen HP1-beta / biotin-H3K9me3 peptide binding; Potency, µM (doses to about 114 µM), most hits filed as inhibitors; hit rate 0.56% among 390,000; AID 540317, 2011; also: nearly all actives have a fitted effect of over 70% in size
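Compound inhibition of the preformed complex between 50 nM HP1-beta and 50 nM biotinylated H3K9me3 peptide was read by AlphaScreen. Buffer was PBS pH 7.4 with 0.01% Tween-20. Incubations ran 30 min at room temperature, with 10 ug/mL donor/acceptor beads.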
Numbers stand for hits; n = inactive; u = inconclusive; x = no result given; ! = not confirmed by another sample; [ ] = another dose, or the depositor's remark. Calls follow the shape of the dose curve; as a rule, active = well fitted curve in the direction sought with a large enough effect; inconclusive = small, poorly fitted or top-dose-only effect, or another doubt; inactive = no such curve, though single readings can be large; an effect the other way counts as inactive or inconclusive.

SMILES	Sfp PPTase inh	JMJD2A Tudor inh	BAZ2B block	G9a block	L3MBTL1 inh	HP1b binding inh
CC(=O)Nc1cc(C(=O)NCc2ccccc2)ccc1Sc1ccc(C)cc1	x	n	n	n	x	n
CC(=O)N1CCOc2cc(S(=O)(=O)NCc3ccccc3Cl)c(Cl)cc21	x	n	n	n	n	n
Cc1cc(C)c(C#N)c(Cl)n1	n	n	n	n	n	n
CCCn1c(C(C)Nc2nc(-c3ccc(C)cc3)cs2)nc2ccccc21 (configuration not stated)	n	u	u	89µM	n	n
O=C(NC(=S)N1CCCCC1c1cccnc1)c1ccc(F)cc1 (configuration not stated)	n	n	n	31.6µM	x	n
CC(C)=CCSc1nnc([C@@H](NC(=O)OC(C)(C)C)C(C)C)o1	n	n	n	n	n	n
O=C(O)CN1C(=O)/C(=C\c2cc(Br)ccc2OCc2ccccc2F)SC1=S	n	50µM	56µM	40µM	x	n
COc1ccccc1CNC(=O)c1cnc2sc(N3CCCCCC3)nn2c1=O	x	n	n	n	x	n
CCn1c2ccc(C)cc2c2nnc(SCCN3CCOCC3)nc21	n	n	n	44.7µM	n	n
O=c1ccc2cc(S(=O)(=O)Nc3ccc(F)c(Cl)c3)ccc2[nH]1	x	n	n	n	x	n
COc1ccc(C(=O)Oc2ccc(Br)cc2C(=S)N2CCOCC2)cc1	n	n	n	56µM	x	n
COC1=C(OC)C(=O)C(Sc2ccc3ccccc3c2)=CC1=O	x	3.5µM	x	x	x	4.5µM
NC(CSCSCC(N)C(=O)O)C(=O)O (configuration not stated)	n	x	x	x	x	x
Cc1ccc(C)c(S(=O)(=O)N/N=C/c2ccc(C(=O)O)cc2)c1	n	n	n	35µM	n	n
CCCCCc1cc(=O)oc2c(C(CCN(CC)CC)c3ccc(OC)cc3)c(OC)cc(OC)c12 (configuration not stated)	56µM	n	n	n[12.7 µM]	x	n
O=[N+]([O-])c1ccccc1C1Nc2cccc3cccc(c23)N1	8.9µM	40µM	32µM	2.8µM	u	u
COc1ccc2c(c1)C(=NNC(=O)c1ccccn1)c1cc(OC)ccc1-2	u	u	u	u	n	n
CN(C)c1ccc(S(=O)(=O)N2CCCCC2)cc1NC(=O)CN1C(=O)NC2(CCCC2)C1=O	x	n	n	14µM	n	n
O=C(O)CCN1CCc2ccccc2C1c1cccs1 (configuration not stated)	n	n	n	50.1µM	n	n
CC(=O)Nc1sc(NC(=O)c2ccc(Cl)cc2)nc1-c1cccs1	n	n	n	x	n	n
CS(=O)(=O)c1ccc(C(=O)OC2CCOC2=O)cc1[N+](=O)[O-] (configuration not stated)	n	n	n	50µM	x	n
O=C(NC(=S)Nc1cccnc1Cl)c1ccc(Cl)cc1	u	n	n	39.8µM	x	n
Cc1c(-n2c(=S)[nH]c3ccccc3c2=O)c(=O)n(-c2ccccc2)n1C	n	20µM	n	u	x	n
Cc1cccc(N=C2NN=C(c3c(C)[nH]c4ccccc34)CS2)c1	40µM	45µM	u	u	n	n
N#C/C(=N\Nc1cccc2ccccc12)c1nnc2n1CCCCC2	u	n	u	1.78µM	n	n
SMILES	Sfp PPTase inh	JMJD2A Tudor inh	BAZ2B block	G9a block	L3MBTL1 inh	HP1b binding inh
O=S(=O)(O)c1ccc(O)c2cc(Nc3ccccc3)ccc12	x	2.8µM	x	x	x	2µM
Cc1ccc(NC2CCCN(C(=O)c3ccc4nccnc4c3)C2)cc1C (configuration not stated)	n	n	n	n	x	n
Cc1ccc(-c2c(C(=O)N/N=C/c3ccc(C)o3)nnn2-c2nonc2N)cc1	50µM	n	n	x	x	n
COc1ccccc1N1CCN(/N=C/c2ccc(Cl)c([N+](=O)[O-])c2)CC1	n	u	18µM	x	x	u
CC1CN(S(=O)(=O)c2cccc(C(=O)OCCOc3ccccc3)c2)CC(C)O1 (configuration not stated)	x	n	n	n[12.7 µM]	n	n
O=C1c2ccccc2C(=O)C1(CO)c1ccccc1	n	n	n	45µM	x	n
CCc1ccc2c(c1)N(C[C@H](C)CN(C)C)c1ccccc1S2	n	x	x	18µM	x	x
Cc1ccc(NC(=O)C(Cc2ccccc2)NS(=O)(=O)c2cccs2)cc1Cl (configuration not stated)	x	n	n	n	x	n
Cc1cccc(S(=O)(=O)c2cn(C)c3cc(N4CCCCCC4)c(F)cc3c2=O)c1	x	n	n	n	x	n
O=C(NC12CC3CC(CC(C3)C1)C2)c1cnccn1	n	n	n	n	n	n
COc1cccc2sc(NNC(=O)C3COc4ccccc4O3)nc12 (configuration not stated)	79µM	n	x	u	x	n
CCC(C)NC(=O)/C(=C/c1ccco1)c1ccccc1 (configuration not stated)	3.16µM	n	n	n[12.7 µM]	n	n
Cc1cccc(C(=O)NCC(=O)OC(C(=O)Nc2cc(C(F)(F)F)ccc2Cl)c2ccccc2)c1 (configuration not stated)	x	n	x	x	x	x
Cc1cc(C)c(NC(=O)Cn2c(=O)n(CCC(C)C)c(=O)c3cccnc32)c(C)c1	x	n	n	n	x	n
CCOc1ccc(CCNC(=O)Cn2nc(-c3ccc(C)cc3)ccc2=O)cc1OCC	x	n	n	n	x	n
COc1ccc(S(=O)(=O)Nc2ccc(S(=O)(=O)Nc3nccs3)cc2)cc1	n	n	n	50µM	x	n
NC[C@@H]1O[C@H](c2ccccc2)Cc2c1ccc(O)c2O	79µM	x	x	n	x	x
COc1cc(CNCc2ccccc2)ccc1OCC(O)c1ccccc1 (configuration not stated)	n	20µM	u	11µM	x	n
Cc1ccc(S(=O)(=O)NNC(=O)C2CCN(Cc3ccccc3)CC2)cc1	n	79.4µM	n	n	n	n
COc1ccc(N2CCN(CC(O)COCCOc3ccc(Br)cc3)CC2)cc1 (configuration not stated)	n	n	44.7µM	10µM	u	n
Cc1ccc(SCC(=O)Nc2ccc(S(=O)(=O)Nc3ncccn3)cc2)cc1	n	n	n	44.7µM	n	n
COc1ccc(C(=O)N2CC(=O)Nc3ccc(C)cc3C2c2ccccc2)cc1OC (configuration not stated)	x	n	n	n	x	n
